Most compounds without a hit are left out; they make up all but 3.8% or so of the library.
Yeast superoxide: caloric restriction mimetics inhibiting age-related superoxide in yeast. S. cerevisiae aged cells, superoxide DHE fluorescence; hits give low values. superoxide response (% of plate mean), % at 10 µM. 330,000 tested, 0.18% active. AID 2690;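 active means superoxide response under a set limit, about three screen SD below normal, cut at about 65% in these data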;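 further: yeast aged for seven days with compound at 30 °C before DHE staining; 100% = average MFI of all compound-treated wells on the plate with controls excluded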
NLRP3 yeast inh: inhibitors of NALP3 inflammasome in yeast; Yeast reconstituted NLRP3/ASC/caspase-1, beta-gal luminescence, 24 h; inhibition, % at 10 µM; 330,000 tested, 0.39% active; AID 2825;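 active means inhibition of 50% or more; inactive means inhibition below 50%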;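 further: plate controls were induced DMSO wells for no effect and uninduced yeast grown without galactose for full effect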
tim23-1 inh: growth inhibitors of tim23-1 mutant yeast. 330,000 tested, 1.3% active. S. cerevisiae tim23-1 growth, BacTiter-Glo luminescence, 24 h. inhibition, % at 20 µM;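 active means growth inhibition of the mutant yeast at or above 50%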;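 further: temperature-sensitive mutant grown at 25 °C; plate controls were DMSO-treated mutant yeast for no effect and medium wells lacking yeast for full effect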
TIM10 inh: TIM10 yeast growth inhibition | S. cerevisiae TIM10 strain growth, BacTiter-Glo luminescence, 24 h | inhibition, % at 10 µM | 330,000 tested, 1.4% active;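 active means inhibition of 40% or more at the single tested concentration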;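 further: wild-type TIM10 isogenic control strain grown at permissive 25 °C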
tim10-1 inh: inhibits growth of tim10-1 mutant yeast; AID 463190; S. cerevisiae tim10-1 ts strain growth, BacTiter-Glo, 24 h; 330,000 tested, 2.2% active; inhibition, % at 20 µM;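 active means inhibition of at least 40%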;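 further: mutant grown at 25 °C; 0% = DMSO wells with yeast and 100% = wells holding no yeast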
tim10 confirm: TIM10 yeast growth inhibition, confirmed; inhibition, % at 10 µM; S. cerevisiae tim10 strain growth, BacTiter-Glo luminescence, 24 h; shares compounds with TIM10 inh; 4,600 tested, 63% active;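 active means inhibition of yeast growth at or above a set limit in either of two replicates at 10 µM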;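 further: this counterscreen used the strain with wild-type TIM10; 0% = yeast with DMSO and 100% = medium wells lacking yeast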
An asterisk follows results filed as active.

How did CC1CCN(C(=O)c2ccc(NS(=O)(=O)c3cccs3)cc2)CC1 do in these assays?
Yeast superoxide: 114; NLRP3 yeast inh: 14; tim23-1 inh: 3; TIM10 inh: 12; tim10-1 inh: -10

How did CCC(=O)N1CCc2cc(Br)cc(S(=O)(=O)N(C)c3ccc(OC)cc3)c21 do in these assays?
Yeast superoxide: 110; NLRP3 yeast inh: 13; tim23-1 inh: 41; TIM10 inh: -4; tim10-1 inh: 10

How did Cc1cc(C(=O)NCc2ccc(C(=O)O)o2)c(C)o1 do in these assays?
Yeast superoxide: 88; NLRP3 yeast inh: -5; tim23-1 inh: 19; TIM10 inh: 1; tim10-1 inh: 5

Results for COc1ccc(-n2cc(-c3ccc(OC(F)F)cc3)[n+]3c2CCCCC3)cc1 ?
Yeast superoxide: 106; NLRP3 yeast inh: 11; tim23-1 inh: -13; TIM10 inh: 9; tim10-1 inh: 7

What do the screens show for `CC(Sc1nnc(Cc2ccccc2)o1)C(=O)Nc1ccccc1[N+](=O)[O-]` (stereo unspecified)?
Yeast superoxide: 127; NLRP3 yeast inh: -6; tim23-1 inh: -2; TIM10 inh: 5; tim10-1 inh: -6

How did Cc1cc(NC(=O)c2ccccc2)cc(NC(=O)c2ccccc2)c1C do in these assays?
Yeast superoxide: 100; NLRP3 yeast inh: 18; tim23-1 inh: 2; TIM10 inh: 0; tim10-1 inh: 2

Results for Cc1cccc(C)c1NC(=S)NC(=O)c1ccc(Br)o1 ?
Yeast superoxide: 85; NLRP3 yeast inh: -17; tim23-1 inh: 38; TIM10 inh: 42*; tim10-1 inh: 34; tim10 confirm: 43*

What do the screens show for `CCOC(=O)c1nn(-c2ccc3ccccc3c2)cc1O`?
Yeast superoxide: 94; NLRP3 yeast inh: 33; tim23-1 inh: 4; TIM10 inh: 13; tim10-1 inh: -42

How did O=C(N/N=C/c1ccncc1)c1cc2c(ccc3ccccc32)o1 do in these assays?
Yeast superoxide: 91; NLRP3 yeast inh: 19; tim23-1 inh: 7; TIM10 inh: 47*; tim10-1 inh: -17; tim10 confirm: 34*

What do the screens show for `Cc1ccc(-c2nn3c(-c4ccco4)nnc3c3ccccc23)cc1S(=O)(=O)NCC1CCCO1` (stereo unspecified)?
Yeast superoxide: 123; NLRP3 yeast inh: -13; tim23-1 inh: -2; TIM10 inh: 11; tim10-1 inh: 14

What do the screens show for `O=C(C[n+]1ccc(C(=O)NCc2ccccc2)cc1)c1ccc(OC(F)F)cc1`?
Yeast superoxide: 98; NLRP3 yeast inh: 13; tim23-1 inh: 1; TIM10 inh: 12; tim10-1 inh: 11

How did COc1cccc(/C=N/NC(N)=S)c1OCc1cccc(Cl)c1 do in these assays?
Yeast superoxide: 91; NLRP3 yeast inh: 28; tim23-1 inh: 20; TIM10 inh: 46*; tim10-1 inh: 36; tim10 confirm: 48*

Results for CC(=O)Nc1sc2c(c1-c1nc3ccccc3s1)CN(C(C)C)CC2 ?
Yeast superoxide: 99; NLRP3 yeast inh: 5; tim23-1 inh: 43; TIM10 inh: 65*; tim10-1 inh: 12; tim10 confirm: 19

What do the screens show for `O=C(Nc1cc(Oc2ccc(Cl)cc2)cc([N+](=O)[O-])c1)c1ccco1`?
Yeast superoxide: 99; NLRP3 yeast inh: 32; tim23-1 inh: 40; TIM10 inh: 65*; tim10-1 inh: 32; tim10 confirm: -13

Results for C/C(=N\Nc1nc(C)cc(-c2ccccc2)n1)c1cccc(N)c1 ?
Yeast superoxide: 98; NLRP3 yeast inh: 21; tim23-1 inh: 36; TIM10 inh: 15; tim10-1 inh: 20

What do the screens show for `CC(C)COc1cc(=O)[nH]c(SCC(C)C)n1`?
Yeast superoxide: 148; NLRP3 yeast inh: -40; tim23-1 inh: 9; TIM10 inh: 45*; tim10-1 inh: 36; tim10 confirm: 39*

How did O=c1[nH]cnc2ncc(-c3ccc(O)cc3)nc12 do in these assays?
Yeast superoxide: 111; NLRP3 yeast inh: 14; tim23-1 inh: 16; TIM10 inh: 41*; tim10-1 inh: 4; tim10 confirm: -10

What do the screens show for `CCCc1nc2oc3c(NCC(C)O)ncnc3c2c2c1CCCC2` (stereo unspecified)?
Yeast superoxide: 107; NLRP3 yeast inh: 18; tim23-1 inh: 31; TIM10 inh: 41*; tim10-1 inh: 34; tim10 confirm: 45*

What do the screens show for `Nc1ccnn1Cc1ccncc1`?
Yeast superoxide: 99; NLRP3 yeast inh: 22; tim23-1 inh: 6; TIM10 inh: 4; tim10-1 inh: 4

How did CS(=O)(=O)c1cnc(-c2ccccc2)nc1Sc1ccc(F)cc1 do in these assays?
Yeast superoxide: 93; NLRP3 yeast inh: 6; tim23-1 inh: -14; TIM10 inh: -9; tim10-1 inh: -43

What do the screens show for `CC(=O)c1ccc(NC(=S)Nc2ccc(Br)c(Cl)c2)cc1`?
Yeast superoxide: 88; NLRP3 yeast inh: 3; tim23-1 inh: 44; TIM10 inh: 42*; tim10-1 inh: 37; tim10 confirm: 24

How did O=C1CC(N2CCN(c3ccccn3)CC2)C(=O)N1CC(c1ccccc1)c1ccccc1 (stereo unspecified) do in these assays?
Yeast superoxide: 106; NLRP3 yeast inh: 4; tim23-1 inh: 15; TIM10 inh: 42*; tim10-1 inh: 26; tim10 confirm: 31

How did COc1cc2[nH]c(=O)c(C(=O)NCCCN3CCOCC3)c(O)c2cc1OC do in these assays?
Yeast superoxide: 92; NLRP3 yeast inh: 4; tim23-1 inh: -19; TIM10 inh: 5; tim10-1 inh: -23

Results for c1ccc(Nc2ccccn2)cc1 ?
Yeast superoxide: 94; NLRP3 yeast inh: 10; tim23-1 inh: 21; TIM10 inh: 24; tim10-1 inh: 19

Results for COc1cccc(C(=O)NC(=S)Nc2ccccc2N2CCCCC2)c1 ?
Yeast superoxide: 87; NLRP3 yeast inh: 18; tim23-1 inh: 29; TIM10 inh: 41*; tim10-1 inh: 28; tim10 confirm: 26

Results for O=C1C(=O)N(CCCN2CCOCC2)C(c2ccc(Cl)cc2)/C1=C(\O)c1ccc2c(c1)OCCO2 (stereo unspecified) ?
Yeast superoxide: 72; NLRP3 yeast inh: 4; tim23-1 inh: 0; TIM10 inh: -11; tim10-1 inh: 5

Results for CCOC(=O)c1c(C)n(C)c2ccc(O)c(CN3CCN(C)CC3)c12 ?
Yeast superoxide: 111; NLRP3 yeast inh: 8; tim23-1 inh: -18; TIM10 inh: -12; tim10-1 inh: -16

Results for Oc1csc(Cc2nc(-c3ccc(-c4ccccc4)cc3)cs2)n1 ?
Yeast superoxide: 93; NLRP3 yeast inh: 12; tim23-1 inh: 7; TIM10 inh: 12; tim10-1 inh: 21

How did COCCN1C(=O)C(=O)/C(=C(/O)c2ccc(S(=O)(=O)N3CCCCC3)cc2)C1c1ccc(OC)cc1 (stereo unspecified) do in these assays?
Yeast superoxide: 111; NLRP3 yeast inh: 3; tim23-1 inh: -3; TIM10 inh: 90*; tim10-1 inh: 1; tim10 confirm: 5

Source: PubChem (several laboratories)
